# Reference: PubChem BioAssay AID1051 (The Scripps Research Institute Molecular Screening Center, 2008)
# About 340 (0.34%) of roughly 99,000 compounds were called active. The sample as a whole holds a higher share of actives than the screen did. Values without a mark were called inactive. No stated cut-off is given here; in the data, active means TR-FRET ratio above about 2300; inactive means the rest.
# Test: signal artefacts in PPARgamma/SRC-1 readout – biochemical, TR-FRET emission ratio, artefact control for PPARgamma SRC-1 recruitment agonists, primary screen (AID 1051)
# Details: TR-FRET detection artefact counter-screen, at 8 µM, hits give high values
row,SMILES,TR-FRET ratio
1,CCOP(=O)(OCC)C(NC(=O)c1ccc(C)cc1)C(Cl)(Cl)Cl (stereo not given),1720
2,O=C1N=c2ccccc2=C/C1=C\c1c(O)[nH]c(=S)[nH]c1=O,1870
3,OCC#CC[N+]1(CC#Cc2ccccc2)CCCC1,1790
4,COc1ccc(C2N3CC(C)(C)CN23)cc1 (stereo not given),1740
5,COc1cc(-n2c(=S)[nH]c3ccc(C)cc3c2=O)c(Cl)cc1Cl,2560 (active)
